Experimental data as given in PubChem BioAssay AID2029 (NMMLSC, 2009).
“And” between values parts separate entries of the source, which are not always exact repeats. Equal entries are not always repeated. Hit rate of the full screen: of about 320,000 compounds, about 210 (0.066%) were called active. The full list was thinned out, with actives kept by preference. A number with no mark means an inactive call.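 How the source made its calls: active means GFP response relative to DMSO above a set limit, near the screen mean plus 3 SD (cut at about 150% in these data); inconclusive means Fewer than 70 cells measured for a yeast strain; inactive means the rest.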

Assay: modulators of CIT2-GFP expression in yeast, primary screen, S. cerevisiae, GFP fusion, multiplex flow cytometry, MLPCN library (AID 2029);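 further: ratio of well median GFP fluorescence to mean of DMSO wells on the plate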
Conditions: S. cerevisiae CIT2-GFP strain, 3 h, at 10 µM, hits give high values, 100 means same as DMSO wells

Point of comparison: `COc1ccc(C(=O)COC(=O)c2c(C)noc2C)cc1Cl`, GFP response vs DMSO 98.9%. Against it:
- O=C(Nc1ccc(Cl)cc1)c1cc2nc(C3CC3)cc(C(F)(F)F)n2n1 — higher, 115%
- Cc1ccccc1NC(=O)N1CCCC1C(=O)NCc1ccccc1 (stereo unspecified) — higher, 113%
- NC(=O)c1ncc(C(F)(F)F)cc1Oc1ccc(F)cc1 — higher, 99.4%
- CNc1nc(SC)nc(N(C#N)CC(=O)OC)n1 — higher, 104%
- O=C(COC(=O)c1ccc(O)cc1O)c1ccc2c(c1)OCCO2 — lower, 95.1%
- O=C1Nc2cc(Cl)c(Cl)cc2N(O)N1c1cc(Cl)cc(Cl)c1 — lower, 97.6%
- Cc1c(NC(=O)CSCc2ccccc2)cccc1C(=O)O — higher, 106%
- CCC(C)(C)C1CCC(=NNC(=O)c2ccc(Br)o2)CC1 (stereo unspecified) — lower, 97.7%
- COCCCNC(=O)[C@H]1N2C(=O)c3ccccc3C2SC1(C)C (stereo partly specified) — higher, 112%
- Cc1cc2cc3c(N)[nH]nc3nc2cc1C — higher, 113%
- O=C(NC1CCN(C(=S)Nc2ccc(Cl)cc2)CC1)C1CCCCC1 — lower, 97.3%
- Cc1ccc2nc(-c3ccc(NC(=O)CN(C)S(=O)(=O)c4ccccc4)cc3)sc2c1 — higher, 111%
- COc1ccc(N2CCN(C(=O)[C@@H](NC(=O)c3cc(OC)cc(OC)c3)C(C)C)CC2)cc1 — lower, 95.1%
- Cc1ccccc1NC(=O)CSC(=O)c1ccccc1 — higher, 102%
- O=C(NN1C(=O)C2CCCCC2C1=O)c1ccco1 (stereo unspecified) — higher, 104%
- COCCCNS(=O)(=O)c1cccc(S(=O)(=O)c2cccc(S(=O)(=O)NCCCOC)c2)c1 — higher, 115%
- O=c1/c(=C/c2ccc(CNS(=O)(=O)c3ccccc3)o2)sc2n1CCN=2 — higher, 107%
- CC1(C)CC(=O)C=C(N2CCOCC2)C1 — lower, 93.2%
- CCCCOc1ccc(C(=O)NCC(=O)OCC(=O)c2c(N)n(C)c(=O)n(C)c2=O)cc1 — lower, 92.4%
- C/C(CCC(=O)OC[C@H]1O[C@H](C#Cc2ccccc2)C=C[C@@H]1Oc1ccc(C)cc1)=N\OC[C@@H](O)[C@H]1O[C@@H]2OC(C)(C)O[C@@H]2[C@H]1O — higher, 109%
- Nc1ccc(OCC(O)C[n+]2ccc(CCS(=O)(=O)[O-])cc2)cc1 (stereo unspecified) — lower, 90%
- CCOC(=O)c1c(CN(C)C)n(-c2ccccc2)c2cc(Br)c(O)cc12 — higher, 101%
- Cc1ccc(NC(=O)CN(C)C(=O)COC(=O)C(C)(C)Oc2ccc(Cl)cc2)cc1 — higher, 109%
- COc1ccccc1NC(=O)C[n+]1ccccc1 — higher, 120%
- Cc1cccc[n+]1CC(=O)c1ccccc1 — higher, 113%
- CC(=O)NS(=O)(=O)c1ccc2c(c1)Cc1cc(S(=O)(=O)NC(C)=O)ccc1-2 — higher, 99.9%
- O=C(c1ccco1)N1CCN(C(=O)C2CC(c3ccc(Cl)c(Cl)c3)=NO2)CC1 (stereo unspecified) — lower, 89%
- CN1CCN(C(=O)C(=O)c2cn(CC(=O)N3CCCC3)c3ccccc23)CC1 — higher, 103%
- Cc1ccc(CNC(=O)C(=O)c2cn(CC(=O)N3CCCC3)c3ccccc23)cc1 — higher, 104%
- CCCCCC1CC(COc2ccccc2)OC1=O (stereo unspecified) — lower, 96.7%
- CO[C@H]1[C@@H]2C=CO[C@@H](O[C@H]3O[C@@H](CO)[C@H](O)[C@@H](O)[C@@H]3O)[C@@H]2[C@@]2(CO)O[C@@H]12 — higher, 109%
- C/C=C/c1ccc(OCC(O)CN2CCCCCCC2)c(OC)c1 (stereo unspecified) — higher, 101%
- N#Cc1cccc(NC(=O)CN2CCCCCC2)c1 — higher, 100%
- CCN(CC(=O)Nc1c(F)cccc1F)C(=O)CN1c2cccc3cccc(c23)S1(=O)=O — higher, 104%
- COc1ccc(Nc2cc(Sc3ccc(OC)cc3)ncn2)cc1 — lower, 86.2%
- Cc1ccc2c(=O)oc(N(C)C)nc2c1 — higher, 105%
- CCn1c(SCC(=O)Nc2ccccc2F)nc2c(c1=O)SC(C)C2 (stereo unspecified) — higher, 100%
- Cc1cccc([C@@H]2[C@@H]3C(=O)N(C)C(=O)[C@@H]3[C@@H]3C(=O)Nc4ccccc4C(=O)N23)c1 — lower, 87.5%
- CCc1ccc2[nH]c(=O)c(Cc3ccccc3)c(O)c2c1 — higher, 105%
- COc1ccc(NC(=O)CN(Cc2ccccc2)S(C)(=O)=O)cc1OC — higher, 101%
- Cc1ccccc1OC(=O)Cn1c(C(F)(F)F)nc2ccccc21 — lower, 84.2%
- COc1ccc(C(=O)NC2CC2)cc1OC1CCN(Cc2ccc(SC)cc2)CC1 — higher, 114%
- CCOC(=O)CSc1nc(N2CCOCC2)c2c(c1C#N)CC(C(C)C)OC2 (stereo unspecified) — higher, 104%
- COc1ccc(NC(=O)CN(C)C(=O)c2n[nH]c3ccccc23)cc1 — higher, 101%
- CN(C)S(=O)(=O)c1cccc(NC(=O)COc2ccc3ccccc3c2)c1 — lower, 90.9%
- O=C(CN1CCOCC1)N1CCCc2c1c(=O)oc1ccc(OCc3ccccc3)cc21 — higher, 99%
- Cc1cc(C)cc(NC(=O)C2CCCN(S(=O)(=O)c3ccc4[nH]c(=O)ccc4c3)C2)c1 (stereo unspecified) — lower, 98.8%
- COc1ccc(CNS(=O)(=O)c2cc(-c3cc(C)no3)ccc2C(C)C)cc1 — lower, 95.4%
- CN1CCC(=NNC(=O)CN(c2cccc(Cl)c2)S(C)(=O)=O)CC1 — lower, 95.2%
- Cc1cccc(CSc2ccc(-c3cccs3)nn2)c1 — lower, 87.4%
- CC(C)(C)CN1C(=O)C(=O)NC[C@H]1Cc1cccc2ccccc12 — higher, 101%
- CCCCC(=O)N(c1ccc(OC)cc1)C1C=CS(=O)(=O)C1 (stereo unspecified) — higher, 108%
- COc1cc(CO)c(C2(CO)CCCC2)cc1OC — lower, 94.8%
- CC(C)=CCN1CCN(CCCc2ccccc2)CC1CCO (stereo unspecified) — higher, 105%
- CCCCCc1nnc(NC(=O)c2ccc(=O)n(C)n2)s1 — higher, 113%
- O=S(=O)(c1ccc(Br)cc1)n1ccc2ccccc21 — lower, 77.6%
- CC(C)(C)OC(=O)NCCCCCNC(=O)c1[nH]cnc1C(=O)Nc1nccs1 — higher, 104%
- CCOCCc1nn2c(=O)cc(CSCC(=O)Nc3cccc(C)c3C)nc2s1 — lower, 96.3%
- C/C(=N\NC(=O)c1cc2c(s1)CCC(C)C2)c1cccnc1 (stereo unspecified) — higher, 104%
- O=C(NCCCn1ccnc1)/C(=C\c1ccccc1F)NC(=O)c1ccccc1 — lower, 93.1%
- Cc1c(C2=CCN(S(=O)(=O)c3ccc(Cl)cc3)CC2)c2ccccc2n1C — lower, 98.5%
- Cc1ccc(C(=O)Nc2ccn(C)n2)cc1 — higher, 109%
- Cn1ccc(NC(=O)Nc2ccc(Cl)cc2)n1 — lower, 95.9%
- CCCCC[C@@H]1C=C(C(=O)O)[C@H](c2ccc(C#N)cc2)N1S(=O)(=O)c1ccc(C)cc1 — lower, 88.2%
- COc1ccccc1N(CC(=O)NC1CCCC1)C(=O)C1(C)CC(=O)N=C2C=CC(C)=CN21 (stereo unspecified) — higher, 104%
- O=C(Nc1ccc(-c2cscn2)cc1)C1CCCN(Cc2ccc(CO)o2)C1 (stereo unspecified) — lower, 97.5%
- COc1ccc(C(=O)N2CCCCC2C(=O)Nc2ccc(-n3nc(C)cc3C)cc2)o1 (stereo unspecified) — higher, 109%
- O=C(COC(=O)C12CC3CC(CC(O)(C3)C1)C2)NC12CC3CC(CC(C3)C1)C2 — lower, 88.4%
- Cc1ccc(S(=O)(=O)NCCCn2ccnc2)cc1C(=O)NC(C)C — higher, 99.8%
- CCC(C)(C)NC(=O)CN(C(=O)CCC(=O)Nc1nccs1)c1ccc2c(c1)OCO2 — higher, 109%
- COc1ccc(C)cc1Nc1n[n+](-c2ccccc2)c(-c2cccc(Cl)c2Cl)s1 — higher, 112%
- O=C(c1ccc(F)cc1)c1cn(Cc2ccc(F)cc2)c2cc3c(cc2c1=O)OCCO3 — lower, 97%
- NC(=O)NC(=O)C(OC(=O)CCNS(=O)(=O)c1ccccc1)c1ccccc1 (stereo unspecified) — higher, 115%
- CC(C)(C)n1nc(Cc2cccc3ccccc23)c(C#N)c1N — lower, 91.2%
- CCCOc1ccc(C2NC(=O)NC(c3ccccc3)=C2C(C)=O)cc1OCC (stereo unspecified) — lower, 98.7%
- CC(=O)c1ccc(S(=O)(=O)NCc2nnnn2-c2ccccc2)cc1 — higher, 108%
- Cc1cc(C(=O)COc2ccccc2Cl)c(C)n1C1CC1 — lower, 80.4%
- O=C(c1cc(COc2c(F)cccc2F)on1)N1CCSCC1 — higher, 99.2%
- CCCN(C(=O)CSc1nnc(N)s1)c1c(N)n(Cc2ccccc2)c(=O)[nH]c1=O — higher, 102%
- CC1CCC(C(C)C)C(=O)/C1=C\c1ccc(NC(=O)CCC(=O)O)cc1 (stereo unspecified) — higher, 103%
- CC(=O)NC1C(Oc2ccc(C=O)cc2)OC(COC(C)=O)C(OC(C)=O)C1OC(C)=O (stereo unspecified) — higher, 102%
- COc1ccc(CCNC(=O)C(=O)Nc2ccc3nc4n(c(=O)c3c2)CCCCC4)cc1OC — lower, 96.1%
- CC(C)Oc1ccc(/C=N/NC(=O)c2nnn(-c3nonc3N)c2CN(C)C2CCCCC2)cc1 — higher, 99.5%
- Cc1cc(NC(=O)/C=C/C(=O)N(CC(=O)NC2CCCC2)c2ccc(F)cc2)no1 — lower, 96.7%

With `CC(C)c1ccc2c(c1)c(SC(C)(C)C)c(CC(C)(C)C(=O)O)n2Cc1ccc(Cl)cc1` the GFP response vs DMSO was 112% and 88.8%.
For `COC(=O)C[n+]1cccc2ccccc21`, the GFP response vs DMSO was 175% (active).
In the case of `CN(Cc1ccccc1)C(=O)C(=O)c1cn(CC(=O)N2CCCC2)c2ccccc12`, the GFP response vs DMSO is reported as 154% (active).
For `CC[n+]1cc(C)ccc1/C=C/c1ccc(N(C)C)cc1`, the GFP response vs DMSO was 158% (active).
For `CN(C)S(=O)(=O)c1cc(C(=O)Nc2ccn(C)n2)c(Cl)cc1Cl`, the GFP response vs DMSO was 6000% [may fluoresce green] (active).
In the case of `CCC(=C/c1sc2ccc3ccccc3c2[n+]1C)/C=C1\Sc2ccc3ccccc3c2N1C`, the GFP response vs DMSO is reported as 189% (active).
